Test results published in PubChem BioAssay (Tox21).
Inconclusive results are not listed. Activity calls are given as the source filed them. Unless noted, calls come from the whole dose curve.

What was measured:
[1] = Nuclear factor erythroid 2-related factor 2/antioxidant responsive element (Nrf2/ARE) small molecule agonists: qHTS cell viability counter screen in human keratinocytes (AID 1919968; active = well fitted curve in the direction sought with a large enough effect in the repeat runs; an effect the other way counts as inactive or inconclusive; note: nearly all actives have a fitted effect of over 55% in size; note: potency is the fitted concentration of half-maximal effect)
How it was run: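 In human HaCaT keratinocytes stably expressing an ARE-driven luciferase, compound exposure lasted 23 h at 37 C under 5% CO2. Viable cells are quantified with a protease-based fluorogenic reagent (CellTiter-Fluor) read 1 h after addition.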

[2] = biological target: Gonadotropin-releasing hormone receptor (Homo sapiens) (UniProt P30968); assay: Human gonadotropin-releasing hormone receptor (GnRHR) small molecule agonists, calcium flux assay in GnRHR-HEK293 cells (AID 1920063); note: nearly all actives have a fitted effect of over 35% in size
Sequence of Gonadotropin-releasing hormone receptor (Homo sapiens) (P30968 whole entry, looked up): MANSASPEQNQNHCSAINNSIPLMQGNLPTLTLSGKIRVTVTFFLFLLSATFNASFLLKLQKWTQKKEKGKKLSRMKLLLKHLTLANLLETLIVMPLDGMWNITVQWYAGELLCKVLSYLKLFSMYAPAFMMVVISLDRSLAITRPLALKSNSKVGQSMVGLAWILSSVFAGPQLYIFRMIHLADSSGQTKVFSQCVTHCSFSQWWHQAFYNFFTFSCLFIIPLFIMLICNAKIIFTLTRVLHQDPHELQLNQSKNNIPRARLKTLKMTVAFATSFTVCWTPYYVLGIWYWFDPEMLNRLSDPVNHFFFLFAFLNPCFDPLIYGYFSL
How it was run: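 Intracellular calcium rise is the read-out: engineered human GnRHR HEK293 cells, dye-loaded, are exposed to DMSO-dissolved compounds and fluorescence at Ex/Em 480/540 is tracked for 3 min.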

[3] = biological target: KiSS-1 receptor (Homo sapiens) (UniProt Q969F8); assay: Human kisspeptin (KISS1R) small molecule agonists, calcium flux assay in KISS1R-HEK293 cells (AID 1920064; active = well fitted curve in the direction sought with a large enough effect in the repeat runs; an effect the other way counts as inactive or inconclusive)
Sequence of KiSS-1 receptor (Homo sapiens) (Q969F8 whole entry, looked up): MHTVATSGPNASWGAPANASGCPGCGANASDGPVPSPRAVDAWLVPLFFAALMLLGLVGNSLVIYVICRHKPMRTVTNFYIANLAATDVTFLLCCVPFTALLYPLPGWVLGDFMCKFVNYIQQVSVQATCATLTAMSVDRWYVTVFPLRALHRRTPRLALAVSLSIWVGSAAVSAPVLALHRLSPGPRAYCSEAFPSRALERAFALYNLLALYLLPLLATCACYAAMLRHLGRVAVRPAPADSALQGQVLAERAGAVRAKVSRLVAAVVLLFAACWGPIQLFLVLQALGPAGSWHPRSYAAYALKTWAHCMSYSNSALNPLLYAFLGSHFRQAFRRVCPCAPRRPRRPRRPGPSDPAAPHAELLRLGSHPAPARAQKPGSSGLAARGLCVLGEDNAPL
How it was run: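 Concentration-response testing used 15 concentrations in triplicate on human KISS1R-expressing HEK293 cells. Calcium-dependent fluorescence (Ex/Em 480/540) was followed kinetically for 3 min after compound transfer.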

[4] = G protein-coupled receptor (GPCR) small molecule agonists, calcium flux assay: HEK293 wild type cell line counter screen (AID 1920065)
How it was run: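 Fluorescence intensity signals activation. After overnight (18 h) culture and a 1 h calcium dye load at 37 C, compounds are added by pin tool and the plate read at 480/540 nm for 3 min in 1 s steps.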

[5] = p53 small molecule agonists, cell-based qHTS assay with rat liver microsomes (AID 1963578); note: potency is the fitted concentration of half-maximal effect
How it was run: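 Fluorescence from a beta-lactamase reporter under a p53 response element was measured after cells had been incubated 16 h at 37 C with test compound and rat liver microsomes plus NADPH (0.5 mg/mL final each).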

[6] = p53 small molecule agonists, cell-based qHTS assay with rat liver microsomes: qHTS cell viability counter screen (AID 1963580); note: nearly all actives have a fitted effect of over 45% in size; note: potency is the fitted concentration of half-maximal effect
How it was run: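 Cytotoxicity counter screen: intracellular ATP measured by CellTiter-Glo luminescence in the same wells as the beta-lactamase reporter read, on HCT-116 p53RE-bla cells exposed 16 h at 37 C to compounds with rat liver microsomes and NADPH, each 0.5 mg/mL final.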

[7] = p53 small molecule agonists, cell-based qHTS assay: qHTS cell viability counter screen (AID 1963581); note: nearly all actives have a fitted effect of over 45% in size; note: potency is the fitted concentration of half-maximal effect
How it was run: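 Luminescence from CellTiter-Glo, reflecting ATP content, serves as the cytotoxicity measure; it is taken after the 2 h reporter substrate step in HCT-116 p53RE-bla cells dosed for 16 h at 37 C.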

[8] = p53 small molecule agonists, cell-based qHTS assay (AID 1963582; active = well fitted activation curve with a large enough effect in the signal ratio in the repeat runs, not every such curve was filed as active; the % refers to the signal ratio; note: potency is the fitted concentration of half-maximal effect)
How it was run: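 After plating, p53RE-bla cells sat 5 h in the incubator; compounds or DMSO vehicle were pinned in; a 16 h incubation at 37 C followed; FRET substrate was added and, 2 h later at RT, fluorescence was measured.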

[9] = biological target: 5-hydroxytryptamine receptor 2A (Homo sapiens) (UniProt P28223); assay: 5-hydroxytryptamine receptor 2A (HTR2A) small molecule antagonists, cell-based qHTS assay (AID 1963586); note: nearly all actives have a fitted effect of over 45% in size
Sequence of 5-hydroxytryptamine receptor 2A (Homo sapiens) (P28223 whole entry, looked up): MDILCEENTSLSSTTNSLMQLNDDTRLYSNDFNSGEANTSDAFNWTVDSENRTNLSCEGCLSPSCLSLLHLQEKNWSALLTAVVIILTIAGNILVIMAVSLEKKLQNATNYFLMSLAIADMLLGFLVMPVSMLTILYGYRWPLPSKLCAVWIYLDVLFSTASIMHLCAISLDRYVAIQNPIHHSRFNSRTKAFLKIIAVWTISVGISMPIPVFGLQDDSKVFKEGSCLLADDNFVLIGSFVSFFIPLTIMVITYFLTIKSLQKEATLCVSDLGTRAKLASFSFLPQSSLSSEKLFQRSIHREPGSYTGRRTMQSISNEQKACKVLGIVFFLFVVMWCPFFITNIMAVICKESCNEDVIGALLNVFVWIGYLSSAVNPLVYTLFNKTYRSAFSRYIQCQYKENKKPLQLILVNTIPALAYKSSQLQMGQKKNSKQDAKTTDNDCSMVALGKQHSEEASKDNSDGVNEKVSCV
How it was run: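 CHO cells stably expressing human HTR2A were plated for 18 h at 37 C, then loaded with calcium dye for 1 h. Compounds were preincubated 5 min at room temperature before DOI (4 nM solution) was added. Kinetic fluorescence was read for 3 min.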

[10] = biological target: 5-hydroxytryptamine receptor 2A (Homo sapiens) (UniProt P28223); assay: 5-hydroxytryptamine receptor 2A (HTR2A) small molecule agonists, cell-based qHTS assay (AID 1963587); note: nearly all actives have a fitted effect of over 30% in size
How it was run: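 CHO cells stably expressing human HTR2A, plated 18 h, loaded with calcium dye 1 h at 37 C. Agonist mode: compounds added and intracellular calcium fluorescence recorded kinetically for 2 min at 1 sec intervals.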

[11] = biological target: Muscarinic acetylcholine receptor M1 (Homo sapiens) (UniProt P11229); assay: Cholinergic receptor muscarinic 1 (CHRM1) small molecule antagonists, cell-based qHTS assay (AID 1963588); note: nearly all actives have a fitted effect of over 40% in size
Sequence of Muscarinic acetylcholine receptor M1 (Homo sapiens) (P11229 whole entry, looked up): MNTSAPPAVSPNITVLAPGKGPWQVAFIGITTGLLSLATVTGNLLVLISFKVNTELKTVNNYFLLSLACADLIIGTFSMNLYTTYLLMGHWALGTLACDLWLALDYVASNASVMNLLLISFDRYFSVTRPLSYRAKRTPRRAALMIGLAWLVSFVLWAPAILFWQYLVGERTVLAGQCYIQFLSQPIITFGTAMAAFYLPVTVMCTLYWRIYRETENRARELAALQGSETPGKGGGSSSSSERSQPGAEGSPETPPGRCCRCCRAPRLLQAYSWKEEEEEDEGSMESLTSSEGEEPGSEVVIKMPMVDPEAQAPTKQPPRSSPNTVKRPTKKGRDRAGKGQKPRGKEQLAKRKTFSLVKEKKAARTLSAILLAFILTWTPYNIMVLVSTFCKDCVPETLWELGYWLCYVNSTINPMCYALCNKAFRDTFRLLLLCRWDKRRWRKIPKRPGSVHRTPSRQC
How it was run: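 Compounds were tested at 15 concentrations in three independent runs. Dye-loaded CHRM1-CHO cells were exposed 5 min at room temperature before stimulation by acetylcholine added at 50nM. Intracellular calcium was read kinetically on FDSS for 3 min.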

[12] = biological target: Muscarinic acetylcholine receptor M1 (Homo sapiens) (UniProt P11229); assay: Cholinergic receptor muscarinic 1 (CHRM1) small molecule agonists, cell-based qHTS assay (AID 1963589); note: nearly all actives have a fitted effect of over 35% in size
How it was run: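 Fluorescent calcium dye reports M1 activation in stably transfected CHO cells. Compounds, 15 concentrations, added after 1 h dye loading at 37 C; kinetic reading at 1 sec intervals.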

[13] = cAMP Responsive Elements (CRE) small molecule agonists, cell-based qHTS assay (AID 1963590)
How it was run: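 Compound exposure lasted 3 h at 37 C/5% CO2 in CRE-bla HEK 293T cells grown in assay medium with 10% dialyzed FBS and 25 mM HEPES. Reporter signal came from LiveBLAzer B/G FRET substrate, 2 h, room temperature.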

[14] = cAMP Responsive Elements (CRE) small molecule antagonists, cell-based qHTS assay (AID 1963591; active = well fitted inhibition curve with a large enough effect in the signal ratio in the repeat runs, not every such curve was filed as active; the % refers to the signal ratio; note: potency is the fitted concentration of half-maximal effect)
How it was run: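 Stimulation used NKH477 at a final 0.25 uM for 3 h in compound-treated CRE-bla HEK293T cells, seeded 18 h beforehand. Reporter activity was measured with LiveBLAzer B/G FRET substrate after 2 h at room temperature.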

[15] = biological target: Beta-2 adrenergic receptor (Homo sapiens) (UniProt P07550); assay: Adrenergic beta2 receptor (ADRB2) small molecule antagonists, cell-based qHTS assay (AID 1963592); note: series mostly up to about 92 µM; nearly all actives have a fitted effect of over 50% in size
Sequence of Beta-2 adrenergic receptor (Homo sapiens) (P07550 whole entry, looked up): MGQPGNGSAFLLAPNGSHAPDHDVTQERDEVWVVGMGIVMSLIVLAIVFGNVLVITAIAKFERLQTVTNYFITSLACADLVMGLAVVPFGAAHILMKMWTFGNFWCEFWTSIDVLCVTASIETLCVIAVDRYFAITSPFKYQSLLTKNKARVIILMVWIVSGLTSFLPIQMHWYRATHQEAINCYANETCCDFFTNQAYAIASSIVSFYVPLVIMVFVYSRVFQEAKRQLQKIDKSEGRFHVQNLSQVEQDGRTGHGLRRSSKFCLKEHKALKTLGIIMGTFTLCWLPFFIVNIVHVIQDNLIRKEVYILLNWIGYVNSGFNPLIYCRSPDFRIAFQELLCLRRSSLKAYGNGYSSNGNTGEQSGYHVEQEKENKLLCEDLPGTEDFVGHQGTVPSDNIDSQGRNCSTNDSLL
How it was run: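 Assay format: CHO-ADRB2 cells, 18-20hr seeding at 37C/5% CO2, then compound plus 1nM isoproterenol agonist mix for 0.5hr RT. Homogeneous time-resolved fluorescence cAMP detection after 1hr, expressed as 665/615 nm ratio.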

[16] = p53 small molecule agonists, cell-based qHTS assay with human liver microsomes: qHTS cell viability counter screen (AID 1963579); note: nearly all actives have a fitted effect of over 45% in size; note: potency is the fitted concentration of half-maximal effect
How it was run: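 Seed p53RE-bla cells at 4,000 per well; incubate 5 h at 37 C; add compound, human liver microsomes and NADPH; incubate 16 h at 37 C; add CellTiter-Glo; after 30 min at room temperature, read luminescence.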

[17] = biological target: D(2) dopamine receptor (Homo sapiens) (UniProt P14416); assay: Dopamine D2 receptor (DRD2) small molecule agonists, cell-based qHTS assay (AID 1963594); note: nearly all actives have a fitted effect of over 35% in size
Sequence of D(2) dopamine receptor (Homo sapiens) (P14416 whole entry, looked up): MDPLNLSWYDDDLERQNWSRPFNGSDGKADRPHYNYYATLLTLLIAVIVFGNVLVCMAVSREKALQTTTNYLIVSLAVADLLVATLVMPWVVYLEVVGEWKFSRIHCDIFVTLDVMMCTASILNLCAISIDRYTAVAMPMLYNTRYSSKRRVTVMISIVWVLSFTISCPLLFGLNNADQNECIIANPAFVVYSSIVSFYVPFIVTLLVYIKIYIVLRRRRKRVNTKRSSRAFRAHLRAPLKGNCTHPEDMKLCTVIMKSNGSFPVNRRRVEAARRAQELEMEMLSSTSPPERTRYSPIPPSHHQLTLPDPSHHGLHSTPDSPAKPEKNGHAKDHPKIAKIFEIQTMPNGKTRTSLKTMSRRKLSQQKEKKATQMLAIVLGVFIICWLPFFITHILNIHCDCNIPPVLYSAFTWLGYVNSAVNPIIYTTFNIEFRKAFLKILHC
How it was run: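 HEK293 cells stably expressing human DRD2, pre-treated with PDE inhibitor Ro20-1724 (0.1 mM final) and compound 10 min at room temperature, then stimulated with NKH477 (200nM […]) for 30 min. cAMP read by HTRF (665/620 nm).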

[18] = biological target: Beta-2 adrenergic receptor (Homo sapiens) (UniProt P07550); assay: Adrenergic beta2 receptor (ADRB2) small molecule agonists, cell-based qHTS assay (AID 1963593);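 note: CHO cells stably overexpressing human ADRB2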
How it was run: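 CHO cells stably over-expressing ADRB2 were plated overnight at 37C, then dosed with compounds plus a stimulation mix containing 100uM IBMX and 25uM Ro-20-1724 for 0.5hr at room temperature. cAMP was measured by HTRF competition, 1hr.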

[19] = biological target: D(2) dopamine receptor (Homo sapiens) (UniProt P14416); assay: Dopamine D2 receptor (DRD2) small molecule antagonists, cell-based qHTS assay (AID 1963595; active = well fitted inhibition curve with a large enough effect in the signal ratio in the repeat runs, with a control signal flat; the % refers to the signal ratio)
How it was run: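 Stable D2 receptor HEK293 line, 24 h after seeding. Compound preincubated 10 min, then quinpirole (12 nM) with forskolin analogue NKH477 (200 nM), 30 min, room temperature. Detection by time-resolved FRET of cAMP.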
% is set by controls: 0 for no effect and ±100 for the full control effect.

C=Cc1c(C)c2cc3[nH]c(cc4nc(cc5nc(cc1[nH]2)C(C)=C5CCC(=O)O)C(CCC(=O)O)=C4C)c(C)c3C=C
inactive: Potency [1] | Potency [2] | Potency [3] | Potency [4] | Potency [5] | Potency [6] | Potency [7] | Potency [8] | Potency [9] | Potency [10] | Potency [11] | Potency [12] | Potency [13] | Potency [14] | Potency [15]

O=S(c1cc(Cl)cc(Cl)c1O)c1cc(Cl)cc(Cl)c1O
active: Potency [1] 23.7 µM | Potency [8] 17.8 µM
inactive: Potency [2] | Potency [3] | Potency [4] | Potency [5] | Potency [16] | Potency [6] | Potency [10] | Potency [12] | Potency [14] | Potency [15] | Potency [17]

Oc1ccc(C2(c3ccc(O)cc3)CC3CC2C2CCCC32)cc1 (stereo not drawn)
active: Potency [1] 29.4 µM | Potency [16] 17.5 µM | Potency [7] 34.9 µM | Potency [14] 65.9 µM
inactive: Potency [2] | Potency [3] | Potency [4] | Potency [5] | Potency [11] | Potency [12] | Potency [15] | Potency [18] | Potency [17]

Cn1c(N)nc2nc[nH]c2c1=O
inactive: Potency [1] | Potency [2] | Potency [3] | Potency [4] | Potency [5] | Potency [16] | Potency [6] | Potency [9] | Potency [10] | Potency [11] | Potency [12] | Potency [14]

O=C1c2ccccc2C(=O)c2c(O)ccc(O)c21
inactive: Potency [1] | Potency [2] | Potency [3] | Potency [4] | Potency [5] | Potency [16] | Potency [6] | Potency [8] | Potency [9] | Potency [10] | Potency [11] | Potency [12] | Potency [14] | Potency [15] | Potency [18] | Potency [17] | Potency [19]

CCC[C@@H]1C[C@@H](C(=O)N[C@@H]([C@H]2O[C@H](SC)[C@H](O)[C@@H](O)[C@H]2O)[C@@H](C)O)N(C)C1
inactive: Potency [1] | Potency [2] | Potency [3] | Potency [4] | Potency [5] | Potency [16] | Potency [6] | Potency [7] | Potency [8] | Potency [13] | Potency [14] | Potency [15] | Potency [18] | Potency [17] | Potency [19]

CCCNC(C)C(=O)Nc1c(C)csc1C(=O)OC (stereo not drawn)
inactive: Potency [1] | Potency [2] | Potency [3] | Potency [4] | Potency [5] | Potency [16] | Potency [6] | Potency [8] | Potency [10] | Potency [11] | Potency [13] | Potency [14] | Potency [15] | Potency [18] | Potency [17] | Potency [19]

Cc1ccc(O)c2ncccc12
inactive: Potency [2] | Potency [3] | Potency [4] | Potency [5] | Potency [16] | Potency [7] | Potency [8] | Potency [9] | Potency [10] | Potency [11] | Potency [12] | Potency [13]
active: Potency [1] 2.66 µM | Potency [14] 13.3 µM

CC1=CC(=C(c2ccc(N)cc2)c2ccc(N)cc2)C=CC1=N
inactive: activity change, negative = cytotoxicity [1] -10.2% [at 8.39 µM] | activity change [2] -1.28% [at 5.22 µM, stronger effect = higher value] | activation [3] 0.102% [at 6.97 µM] | activation [4] -0.23% [at 5.23 µM] | activation [5] -2.26% [at 5.99 µM] | activity change, negative = cytotoxicity [16] -13.2% [at 5.99 µM] | activity change, negative = cytotoxicity [7] -0.979% [at 5.99 µM] | activation [8] -2.87% [at 5.99 µM] | activity, negative = inhibition [9] 14.5% [at 5.62 µM] | activation [10] 2.32% [at 7.02 µM] | activity, negative = inhibition [11] -8.08% [at 5.58 µM] | activation [12] -0.812% [at 6.97 µM] | activation [13] -0.0749% [at 8.39 µM] | activity change, negative = inhibition [14] -12.2% [at 8.39 µM] | activity change, negative = inhibition [15] -4.98% [at 8.39 µM] | activation [18] -33.8% [at 8.39 µM] | activation [17] -0.554% [at 8.39 µM] | activity change, negative = inhibition [19] 0.406% [at 8.38 µM]

CCCCC1C(=O)N(c2ccccc2)N(c2ccc(O)cc2)C1=O (stereo not drawn)
inactive: Potency [2] | Potency [3] | Potency [4] | Potency [5] | Potency [16] | Potency [6] | Potency [7] | Potency [9] | Potency [10] | Potency [11] | Potency [12] | Potency [15] | Potency [17]
active: Potency [1] 21.1 µM

CC(C)COC(=O)c1ccc(O)cc1
inactive: Potency [1] | Potency [2] | Potency [3] | Potency [4] | Potency [5] | Potency [16] | Potency [6] | Potency [7] | Potency [8] | Potency [9] | Potency [10] | Potency [11] | Potency [12] | Potency [15] | Potency [19]

Cc1ccc(NC(=O)c2ccc(CN3CCN(C)CC3)cc2)cc1Nc1nccc(-c2cccnc2)n1
inactive: Potency [1] | Potency [2] | Potency [3] | Potency [4] | Potency [5] | Potency [16] | Potency [6] | Potency [7] | Potency [8] | Potency [13] | Potency [15] | Potency [18] | Potency [17] | Potency [19]

CN(C)c1ccc(N=NS(=O)(=O)O)cc1
inactive: Potency [1] | Potency [2] | Potency [3] | Potency [4] | Potency [5] | Potency [16] | Potency [6] | Potency [7] | Potency [9] | Potency [11] | Potency [17]

CCc1c2c(nc3ccc(OC(=O)N4CCC(N5CCCCC5)CC4)cc13)-c1cc3c(c(=O)n1C2)COC(=O)[C@]3(O)CC
active: Potency [5] 0.0178 µM | Potency [6] 1.26 µM | Potency [8] 5 µM
inactive: Potency [1] | Potency [2] | Potency [3] | Potency [4] | Potency [16] | Potency [15] | Potency [17] | Potency [19]
